Data on 14 compounds can be found in ChEMBL document CHEMBL4513136, “CO-ADD screening of CSIC (Spain) compounds”.

In one experiment the test system is Klebsiella pneumoniae. The note with it: Concentration 32 ug.mL-1; ASSAY_TEST Inhibition of Bacterial Growth; detection method Absorption (OD600); MEDIA CAMHB; plate type 384well; NBS; CORNING #3640; time 18 hr.
Another experiment has as its system Candida albicans. The note with it: 32 ug/mL.
A further experiment has as its system Cryptococcus neoformans. The note with it: Concentration 32 ug.mL-1; ASSAY_TEST Inhibition of Fungal Growth; detection method Resazurin; Absorption (OD600-OD570); plate type 384well; NBS; CORNING #3640.

Results with a measured potency or affinity are listed apart.

Regarding `O=C(OCc1ccccc1)N1C(=O)C(c2ccccc2NC(=O)C(F)(F)F)=C(O)C1Cc1ccccc1` (configuration not stated), the values for the Inhibition in the experiment with Klebsiella pneumoniae, in the experiment on Candida albicans and with Cryptococcus neoformans were 7.86%, 0.9% and -95.18%, respectively.

As to `O=C(Nc1ccc(O)cc1O)Nc1cc(O)ccc1O`, the figures for the Inhibition in the experiment with Klebsiella pneumoniae, in the experiment on Candida albicans and in the experiment on Cryptococcus neoformans were 9.23%, -2.25% and 15.83%, respectively.

As for `COc1ccc(NC(=O)Cc2cc(OC)ccc2OC)cc1`, the Inhibition was 9.76% in the experiment on Klebsiella pneumoniae, 1.24% in the experiment with Candida albicans and -67.4% with Cryptococcus neoformans.

Consider `Oc1ccc(O)c(-c2cn(-c3ccc(O)c(O)c3)nn2)c1`, for which the values for the Inhibition in the experiment on Klebsiella pneumoniae, with Candida albicans and in the experiment with Cryptococcus neoformans were -0.99%, 3.17% and -118.29%, respectively.

Take `O=C(/C=C/c1ccccc1O)c1cc(O)c(O)cc1O`: the Inhibition in the experiment on Klebsiella pneumoniae was 21.23%; in the experiment on Candida albicans it was 6.47%; in the experiment on Cryptococcus neoformans, -81.74%.

`COc1ccc(OC)c(NC(=O)Nc2ccc(OC)cc2OC)c1`: the Inhibition in the experiment on Klebsiella pneumoniae was 6.68%; with Candida albicans, -0.5%; with Cryptococcus neoformans, -79.12%.

Take `COc1ccc(OC)c(CC(=O)Nc2cc(OC)ccc2OC)c1`: the results for the Inhibition with Klebsiella pneumoniae, in the experiment on Candida albicans and in the experiment with Cryptococcus neoformans were 5.13%, 6.79% and -78.53%, respectively.

Turning to `COC(=O)C1(Cc2ccc(OCc3c(Cl)cccc3Cl)cc2)C(C)C(=O)N1Cc1ccc(OC)cc1` (configuration not stated), the Inhibition in the experiment on Klebsiella pneumoniae was 5.7%; in the experiment on Candida albicans, 7.8%; with Cryptococcus neoformans, -62.93%.

As to `O=C(Cc1cc(O)ccc1O)Nc1cc(O)ccc1O`, the Inhibition in the experiment with Klebsiella pneumoniae is 9.18%; with Candida albicans, 0.34%; in the experiment on Cryptococcus neoformans it was -2.68%.

As for `Oc1ccc(-n2cc(-c3cc(O)ccc3O)nn2)cc1`, the Inhibition is 10.3% with Klebsiella pneumoniae, 1.72% with Candida albicans and -19.32% in the experiment on Cryptococcus neoformans.

`COc1ccc(OC)c(C(=O)CCc2ccc(O)cc2)c1`: the Inhibition with Klebsiella pneumoniae was 3.34%; with Candida albicans, 1.55%; with Cryptococcus neoformans, -66.83%.

Regarding `COc1ccccc1/C=C/C(=O)c1cc(OC)c(OC)cc1OC`, the Inhibition in the experiment on Klebsiella pneumoniae is 12.89%; with Candida albicans, 3.46%; in the experiment on Cryptococcus neoformans it was -68.54%.

With `O=C(Cc1cc(O)ccc1O)Nc1ccc(O)cc1`, the values for the Inhibition in the experiment on Klebsiella pneumoniae, with Candida albicans and with Cryptococcus neoformans were 12.9%, 2.83% and -32.05%, respectively.

Regarding `O=C(Cc1cc(O)ccc1O)Nc1ccc(O)cc1O`, the values for the Inhibition with Klebsiella pneumoniae, with Candida albicans and in the experiment with Cryptococcus neoformans were 6.35%, 4.45% and -73.31%, respectively.
